# In PubChem BioAssay (Tox21):
# Inconclusive results are not listed. Entries that show only a call come without a potency. Calls of active or inactive are those of the source. Unless noted, calls follow the shape of the dose curve; as a rule, active = well fitted curve in the direction sought with a large enough effect in the repeat runs; inconclusive = weak or mixed curves; inactive = no such curve, though single readings can be large; an effect the other way counts as inactive or inconclusive.
# Tests used:
# [1] = biological target: Aryl hydrocarbon receptor (Homo sapiens) (UniProt P35869); experiment: qHTS assay to identify small molecule that activate the aryl hydrocarbon receptor (AhR) signaling pathway (AID 743085); also: nearly all actives have a fitted effect of over 15% in size; also: potency is read from the fitted curve at half-maximal effect;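 as to activation: HG2L7.5c1 human HepG2 liver cells with stably integrated DRE-driven firefly reporter; series mostly up to about 70 µM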
# Chain of Aryl hydrocarbon receptor (Homo sapiens) (P35869 whole entry, looked up): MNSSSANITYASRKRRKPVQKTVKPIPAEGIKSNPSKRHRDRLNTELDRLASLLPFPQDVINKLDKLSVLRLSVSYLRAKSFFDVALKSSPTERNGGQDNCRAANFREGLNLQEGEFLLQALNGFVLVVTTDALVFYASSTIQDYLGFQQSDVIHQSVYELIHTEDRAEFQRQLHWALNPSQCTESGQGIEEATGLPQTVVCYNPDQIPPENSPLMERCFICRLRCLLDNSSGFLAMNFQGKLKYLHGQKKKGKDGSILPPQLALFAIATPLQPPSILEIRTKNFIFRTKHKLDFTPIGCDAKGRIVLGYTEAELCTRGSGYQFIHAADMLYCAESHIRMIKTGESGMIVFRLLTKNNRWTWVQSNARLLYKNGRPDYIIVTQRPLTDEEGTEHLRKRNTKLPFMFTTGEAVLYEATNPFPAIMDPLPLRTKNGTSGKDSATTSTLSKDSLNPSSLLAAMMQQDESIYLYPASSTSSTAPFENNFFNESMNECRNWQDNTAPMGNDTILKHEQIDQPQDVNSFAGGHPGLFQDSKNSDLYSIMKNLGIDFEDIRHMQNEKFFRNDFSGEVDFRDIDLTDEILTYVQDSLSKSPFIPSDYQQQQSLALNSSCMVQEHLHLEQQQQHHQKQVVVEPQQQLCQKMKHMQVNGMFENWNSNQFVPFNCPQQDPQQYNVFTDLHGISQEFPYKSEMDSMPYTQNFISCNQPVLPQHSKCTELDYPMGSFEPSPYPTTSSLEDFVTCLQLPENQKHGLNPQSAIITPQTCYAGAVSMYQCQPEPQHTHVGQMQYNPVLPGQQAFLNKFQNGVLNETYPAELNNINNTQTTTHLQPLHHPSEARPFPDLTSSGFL
# Method in brief: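 HepG2 cells (HG2L7.5c1) stably carrying a firefly luciferase reporter driven by 20 dioxin responsive elements were exposed to compound for 24 h at 37C after a 5 h settling period; luminescence rise (ONE-Glo) indicated activation.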
# [2] = biological target: Peroxisome proliferator-activated receptor gamma (Homo sapiens) (UniProt P37231); experiment: qHTS assay to identify small molecule agonists of the peroxisome proliferator-activated receptor gamma (PPARg) signaling pathway (AID 743094; active = well fitted activation curve with a large enough effect in the signal ratio in the repeat runs, not every such curve was filed as active; the % refers to the signal ratio)
# Chain of Peroxisome proliferator-activated receptor gamma (Homo sapiens) (P37231 whole entry, looked up): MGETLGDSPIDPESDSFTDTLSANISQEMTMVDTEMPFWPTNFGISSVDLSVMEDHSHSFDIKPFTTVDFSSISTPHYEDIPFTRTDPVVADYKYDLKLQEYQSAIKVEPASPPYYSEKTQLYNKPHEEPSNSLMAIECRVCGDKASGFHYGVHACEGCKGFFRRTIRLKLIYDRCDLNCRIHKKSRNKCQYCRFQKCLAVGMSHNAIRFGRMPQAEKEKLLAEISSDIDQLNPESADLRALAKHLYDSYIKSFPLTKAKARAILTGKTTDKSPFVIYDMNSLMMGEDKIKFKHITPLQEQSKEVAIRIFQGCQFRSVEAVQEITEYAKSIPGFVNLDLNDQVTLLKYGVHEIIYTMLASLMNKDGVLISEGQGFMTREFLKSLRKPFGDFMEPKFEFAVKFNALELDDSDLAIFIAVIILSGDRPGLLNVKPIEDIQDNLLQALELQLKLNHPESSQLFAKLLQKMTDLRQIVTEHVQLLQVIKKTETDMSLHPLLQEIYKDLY
# Method in brief: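 HEK293H PPARg-bla cells, 5 h settle at 37C/5% CO2; compound (DMSO) 17 h, 37C; B/G FRET substrate 1 h RT; fluorescence intensity read-out. qHTS format.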
# [3] = biological target: Peroxisome proliferator-activated receptor gamma (Homo sapiens) (UniProt P37231); experiment: qHTS assay to identify small molecule antagonists of the peroxisome proliferator-activated receptor gamma (PPARg) signaling pathway (AID 743191; calls by dose curve; also: nearly all actives have a fitted effect of over 30% in size; also: potency is read from the fitted curve at half-maximal effect)
# Method in brief: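 GeneBLAzer PPARg UAS-bla HEK293H cells carrying a UAS-driven beta-lactamase reporter were plated at 3000 cells/well, preincubated 5 h at 37C, then given compound for 17 h at 37C; LiveBLAzer B/G FRET substrate was read after 1 h at room temperature.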
# [4] = qHTS assay to identify small molecule antagonists of the peroxisome proliferator-activated receptor gamma (PPARg) signaling pathway - cell viability counter screen (AID 743194); also: nearly all actives have a fitted effect of over 55% in size
# Method in brief: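 PPARg-UAS-bla HEK293H cells were plated, rested 5 h at 37 C, then treated with compounds plus rosiglitazone (50 nM final) for 17 h at 37 C; viability was then read by CellTiter-Glo luminescence after 30 min at room temperature.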
# [5] = qHTS assay for small molecule agonists of the antioxidant response element (ARE) signaling pathway (AID 743202; active = well fitted activation curve with a large enough effect in the signal ratio in the repeat runs, not every such curve was filed as active; the % refers to the signal ratio; also: potency is read from the fitted curve at half-maximal effect)
# Method in brief: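 Steps: seed ARE-bla HepG2 cells (2,000/well); incubate 5 h at 37 C; add compounds by pin tool; incubate 16 h at 37 C; add FRET substrate; read fluorescence after 2 h at RT.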
# [6] = qHTS assay for small molecule agonists of the antioxidant response element (ARE) signaling pathway - cell viability counter screen (AID 743203; calls by dose curve; also: nearly all actives have a fitted effect of over 55% in size; also: potency is read from the fitted curve at half-maximal effect)
# Method in brief: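 Luminescence read-out (CellTiter-Glo, 30 min at room temperature) measured cell viability in the same wells as the ARE beta-lactamase reporter. HepG2 ARE-bla cells were treated with compounds for 16 hrs at 37C/5% CO2.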
# [7] = qHTS assay for small molecule activators of the heat shock response signaling pathway - cell viability counter screen (AID 743209); also: nearly all actives have a fitted effect of over 50% in size; also: potency is read from the fitted curve at half-maximal effect
# Method in brief: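 HSE-bla HeLa; 1500 cells/well; overnight 37 C, 5% CO2; compound 5 h 37 C; LiveBLAzer B/G substrate 2.5 h RT; CellTiter-Glo 30 min RT; luminescence.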
# [8] = qHTS assay for small molecule activators of the heat shock response signaling pathway (AID 743210; active = well fitted activation curve with a large enough effect in the signal ratio in the repeat runs, with a control signal flat, not every such curve was filed as active; the % refers to the signal ratio;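 also: HeLa cells with beta-lactamase reporter driven by heat shock elements; series mostly up to about 63 µM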)
# Method in brief: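 Activation of heat shock element-controlled beta-lactamase expression is measured in HeLa cells by LiveBLAzer FRET fluorescence, with compound exposure lasting 5 h at 37 C and substrate loading 2.5 h at room temperature.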
# [9] = qHTS assay to identify small molecule that activate the aryl hydrocarbon receptor (AhR) signaling pathway - cell viability counter screen (AID 743086); also: nearly all actives have a fitted effect of over 45% in size; also: potency is read from the fitted curve at half-maximal effect
# Method in brief: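 HepG2-AhR-luc (HG2L7.5c1) cells, 4000/well, were preincubated 5 h at 37C, exposed to compound in qHTS format for 24 hr at 37C, then given CellTiter-Fluor for 30 min; viability was read as fluorescence in the reporter wells.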
SMILES,Potency [1],Potency [2],Potency [3],Potency [4],Potency [5],Potency [6],Potency [7],Potency [8],Potency [9]
O=C(CCC1CCN(Cc2ccccc2)CC1)c1ccc2c(c1)NCCCC2,23.7 µM (active),inactive,inactive,inactive,23.7 µM (active),inactive,inactive,inactive,–
CCOC(=O)N1CCC(n2c(=O)[nH]c3cc(Cl)ccc32)CC1,–,–,inactive,inactive,6.68 µM (active),inactive,inactive,inactive,–
COc1cc2ncnc(Nc3ccc(F)c(Cl)c3)c2cc1OCCCN1CCOCC1,15 µM (active),inactive,–,inactive,–,–,inactive,inactive,inactive
O=C(O)c1ccccc1NCCc1ccccc1,–,–,–,inactive,–,inactive,inactive,inactive,–
CCCCC(CC)C(=O)OCCOCCOCCOCCOC(=O)C(CC)CCCC (centres undefined),inactive,inactive,–,inactive,inactive,inactive,inactive,inactive,inactive
CCc1c2c(nc3ccc(OC(=O)N4CCC(N5CCCCC5)CC4)cc13)-c1cc3c(c(=O)n1C2)COC(=O)[C@]3(O)CC,inactive,–,–,inactive,–,inactive,inactive,inactive,inactive
C/C=C/C=C/CCCCCCCO,inactive,inactive,–,inactive,–,inactive,–,–,inactive
N#C/C(=C1/SC[C@@H](c2ccc(Cl)cc2Cl)S1)n1ccnc1,–,–,–,inactive,–,–,inactive,inactive,inactive
CCCCC(CC)CNCC(CC)CCCC (centres undefined),–,–,–,inactive,inactive,inactive,inactive,inactive,inactive
O=C(N[C@@H](c1ccccc1)[C@@H]1CCCCN1)c1cccc(C(F)(F)F)c1Cl,inactive,–,–,–,–,21.7 µM (active),inactive,inactive,24.3 µM (active)
COC(=O)c1cc(Cl)ccc1NS(=O)(=O)C(F)(F)F,–,–,inactive,inactive,inactive,inactive,inactive,inactive,–
C=CCNc1nc(NCC=C)nc(N2CCN(C(c3ccc(F)cc3)c3ccc(F)cc3)CC2)n1,–,–,inactive,inactive,–,–,inactive,inactive,–
C/C(=N/NC(=O)c1ccncc1)C(=O)O,–,–,inactive,–,inactive,inactive,inactive,–,–
CCCCC/C(=C\c1ccccc1)CO,inactive,inactive,–,–,inactive,inactive,inactive,–,inactive
COCCOC,–,–,–,inactive,inactive,inactive,inactive,–,inactive
O=C1OCCN1/N=C/c1ccc([N+](=O)[O-])o1,–,inactive,–,–,15 µM (active),–,inactive,inactive,–
CC1=C(/C=C/C(C)=C\C=C\C(C)=C\C(=O)O)C(C)(C)CCC1,–,–,inactive,inactive,–,inactive,inactive,–,inactive
CN(C)CCOC1=Cc2ccccc2Sc2ccc(Cl)cc21,inactive,–,–,inactive,inactive,inactive,inactive,inactive,–
Cn1c(=O)c2c(ncn2CC(=O)O)n(C)c1=O,–,–,inactive,inactive,inactive,inactive,inactive,–,–

SMILES,Potency [1],Potency [2],Potency [3],Potency [4],Potency [5],Potency [6],Potency [7],Potency [8],Potency [9]
CCOCCn1c(C2CCN(CCc3ccc(C(C)(C)C(=O)O)cc3)CC2)nc2ccccc21,–,–,–,–,inactive,inactive,inactive,inactive,–
COC(=O)c1cc(S(N)(=O)=O)ccc1OC,–,–,inactive,inactive,inactive,inactive,inactive,–,–
O=C(O)c1c(O)c(-c2ccccc2)nc2ccccc12,–,–,–,inactive,inactive,inactive,inactive,inactive,–
CC1C2CC(CC2C2CCCC(O)C2)C1(C)C (centres undefined),inactive,–,–,inactive,–,61.1 µM (active),49 µM (active),–,inactive
O=C(N/N=C/c1ccc([N+](=O)[O-])o1)c1ccc(O)cc1,–,inactive,–,–,–,23.7 µM (active),inactive,inactive,11.4 µM (active)
O=C(C(=O)c1ccccc1)c1ccccc1,–,–,–,inactive,–,inactive,inactive,inactive,inactive
O=C(CCCCCCC(=O)Nc1ccccc1)NO,inactive,–,–,–,–,–,inactive,inactive,inactive
Nc1c(I)cc(I)c(C(=O)N(CCC(=O)O)c2ccccc2)c1I,–,–,–,–,inactive,inactive,inactive,–,–
CO[C@@]12[C@H](COC(N)=O)C3=C(C(=O)C(C)=C(N)C3=O)N1C[C@@H]1N[C@@H]12,–,–,–,–,–,16.8 µM (active),–,inactive,29.8 µM (active)
CCCCCCOC(=O)CCCCCCCC(=O)OCCCCCC,–,–,–,inactive,inactive,inactive,inactive,inactive,inactive
COc1ccc(C(=O)c2cccc(O)c2)c(OC)c1,17.2 µM (active),inactive,–,inactive,–,inactive,inactive,inactive,inactive
COCCOC(=O)C1=C(C)NC(C)=C(C(=O)OC/C=C/c2ccccc2)C1c1cccc([N+](=O)[O-])c1 (centres undefined),0.944 µM (active),–,18.8 µM (active),–,–,–,inactive,inactive,–
Cc1ccc(Nc2nccc(N(C)c3ccc4c(C)n(C)nc4c3)n2)cc1S(N)(=O)=O,–,–,26.6 µM (active),–,–,inactive,inactive,–,23.7 µM (active)
Cc1ccc(S(=O)(=O)NC2CCCCC2)cc1,–,inactive,–,inactive,inactive,inactive,inactive,–,inactive
COc1ccc([C@@H]2Sc3ccccc3NC(=O)[C@@H]2O)cc1,–,–,–,–,inactive,inactive,inactive,inactive,–
C=CC(C)(C)CC(=O)OC,–,–,–,inactive,inactive,inactive,inactive,–,inactive
CCNC(=O)N1CCN(CCCC(c2ccc(F)cc2)c2ccc(F)cc2)CC1,inactive,–,–,inactive,–,inactive,inactive,inactive,13.3 µM (active)
CCCCC1C(=O)N(c2ccccc2)N(c2ccc(O)cc2)C1=O (centres undefined),inactive,–,–,inactive,29.8 µM (active),inactive,–,–,inactive
